USP17 inh = inhibitors of human USP17 deubiquitinase. Ubiquitin carboxyl-terminal hydrolase 17-like protein 5 (Homo sapiens), A8MUK1. inhibition, % at 50 µM. purified USP17, Ub-rhodamine cleavage fluorescence, 3 h. hit rate 6.5% among 47,000
OTUD3 block = inhibitors of human OTUD3 deubiquitinase. OTU domain-containing protein 3 (Homo sapiens), Q5T2D3. purified OTUD3, Ub-rhodamine fluorescence, 2 h. inhibition, % at 25 µM. hit rate 0.7% among 47,000. AID 1645858, 2021
USP30 block = inhibitors of human USP30 deubiquitinase. Ubiquitin carboxyl-terminal hydrolase 30 (Homo sapiens), Q70CQ3. inhibition, % at 25 µM. purified USP30, Ub-rhodamine cleavage fluorescence. AID 1645860, 2021. hit rate 5.3% among 47,000
USP28 block = inhibitors of human USP28 deubiquitinase; Ubiquitin carboxyl-terminal hydrolase 28 (Homo sapiens), Q96RU2; purified USP28, Ub-rhodamine cleavage fluorescence, 30 min; inhibition, % at 25 µM; hit rate 3% among 47,000; AID 1645857, 2021
Target sequence (Q96RU2 whole entry, looked up): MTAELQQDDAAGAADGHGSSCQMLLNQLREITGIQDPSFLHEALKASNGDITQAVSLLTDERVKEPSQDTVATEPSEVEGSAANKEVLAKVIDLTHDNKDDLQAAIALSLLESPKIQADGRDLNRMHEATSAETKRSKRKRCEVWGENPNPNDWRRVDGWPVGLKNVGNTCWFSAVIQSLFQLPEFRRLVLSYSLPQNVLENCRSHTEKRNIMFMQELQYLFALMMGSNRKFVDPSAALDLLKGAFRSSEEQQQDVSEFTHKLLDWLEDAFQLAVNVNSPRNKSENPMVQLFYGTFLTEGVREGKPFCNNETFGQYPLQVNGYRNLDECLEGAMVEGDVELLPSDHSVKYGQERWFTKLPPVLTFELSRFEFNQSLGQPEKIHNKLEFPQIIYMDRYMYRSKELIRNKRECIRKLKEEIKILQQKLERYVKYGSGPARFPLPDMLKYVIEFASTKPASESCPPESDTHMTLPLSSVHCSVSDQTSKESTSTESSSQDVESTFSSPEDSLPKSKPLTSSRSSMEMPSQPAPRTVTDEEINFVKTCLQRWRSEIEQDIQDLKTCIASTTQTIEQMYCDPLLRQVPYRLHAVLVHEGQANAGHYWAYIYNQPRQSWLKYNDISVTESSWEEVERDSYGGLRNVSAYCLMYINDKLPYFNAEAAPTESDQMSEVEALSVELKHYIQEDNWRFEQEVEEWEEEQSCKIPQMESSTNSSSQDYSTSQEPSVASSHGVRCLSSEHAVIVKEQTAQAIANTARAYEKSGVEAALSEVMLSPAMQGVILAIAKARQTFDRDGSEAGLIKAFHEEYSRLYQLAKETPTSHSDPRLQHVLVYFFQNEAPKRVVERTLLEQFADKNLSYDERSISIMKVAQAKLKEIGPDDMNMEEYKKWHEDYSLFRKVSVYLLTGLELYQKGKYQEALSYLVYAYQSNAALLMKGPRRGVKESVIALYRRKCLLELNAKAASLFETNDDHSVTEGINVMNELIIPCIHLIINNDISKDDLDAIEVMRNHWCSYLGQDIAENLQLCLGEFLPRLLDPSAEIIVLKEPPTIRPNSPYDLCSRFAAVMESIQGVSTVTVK
* marks the source's active call; other numbers are inactive results; . = no result given. Rows were chosen to be rich in hits. Some 12% of all compounds tested hit in one or more screens of this group. Rule as the data show it: active = inhibition above about 30%; inactive = the rest.

SMILES | USP17 inh | OTUD3 block | USP30 block | USP28 block
CC(C)(C)C(=O)C1C2C(=O)N(c3ccc4c(c3)OCO4)C(=O)C2C2c3ccccc3C=CN12 (stereo not drawn) | 69* | 55* | -17 | 64*
COc1cccc(NC(=O)CCc2c(C)nn(-c3cc(N4CCCCC4)ncn3)c2C)c1 | 0 | -3 | 9 | 68*
CCCCCCC1OC23OC1CCC2C(O)CCC3O (stereo not drawn) | -8 | 0 | -46 | 2
O=C(NCc1ccco1)N1CCC(c2nc(-c3ccccc3)no2)C1 (stereo not drawn) | 6 | 11 | -63 | 0
CCC1Sc2cc(S(=O)(=O)CCC(=O)N3CCc4ccccc4C3)ccc2NC1=O (stereo not drawn) | -12 | -1 | 9 | 1
O=C(CC(c1ccc(F)cc1)N1Cc2ccccc2C1=O)NCCN1CCCC1 (stereo not drawn) | -1 | -2 | 0 | 7
Cc1cccc(C(=O)Nc2cccc(SC(C(=O)Nc3ccc(O)c(C(=O)O)c3)c3ccccc3)c2)c1 (stereo not drawn) | 29 | 8 | 6 | 52*
CSc1ncccc1C(=O)NC1(O)C(=O)c2ccccc2C1=O | 95* | 23 | 46* | 10
CC12CN(C(=O)c3ccco3)CC(C)(CN(C(=O)c3ccco3)C1)C2=O | -2 | -7 | 1 | -2
COc1ccc([C@H]2Oc3cc(OC)cc(O)c3C(=O)[C@@H]2[C@@H]2C(=O)c3c(O)cc(O)cc3O[C@H]2c2ccc(OC)cc2)cc1 | 41* | 11 | 0 | 9
CCOC(=O)c1ccc(NC(=O)c2cnc(N3CCOCC3)nc2)cc1 | -97 | 30* | -243 | -70
CCCn1c(=O)c2nscc2n(CC(=O)NCc2ccc(C)cc2)c1=O | 43* | 4 | 42* | 18
CCOCCCNC(=O)c1cc2c(=O)n3cccc(C)c3nc2n1Cc1ccccc1 | 41* | 13 | 44* | 13
CN(C)S(=O)(=O)N1CCCC2(C1)Nc1ccccc1NC2=NC(C)(C)C (stereo not drawn) | -32 | -34 | -234 | -50
O=C1CN(C(=O)COC(=O)CCCN2C(=O)c3cccc4cccc(c34)C2=O)c2ccccc2N1 | 62* | 1 | 49* | 46*
O=[N+]([O-])c1ccc(NCc2ccc(-c3cccs3)s2)nc1 | 16 | -10 | -15 | 65*
O=C(NCCCc1nc2ccccc2n1Cc1c(F)cccc1Cl)c1ccco1 | 34* | 6 | 11 | 5
COc1cccc(-c2cc(C(=O)Nc3cc(C)n(Cc4ccc(Cl)cc4)n3)no2)c1 | 20 | 27 | 75* | 13
Cc1cccc(NC(=O)Cn2c(N3CCOCC3)nc3cc(C)n(C)c3c2=O)c1 | 47* | -1 | 61* | 12
O=C(Nc1cccc(-c2ccc(N3CCOCC3)nn2)c1)c1ccc2ccccc2c1 | -3 | -6 | -14 | 4
Cc1cccc(OCC(=O)Nc2cc(F)c3nc(N4CCOCC4)ccc3c2)c1 | -12 | -53 | -139 | -51
O=S(=O)(NC1CCc2nc(C(F)(F)F)cn2C1)c1ccccc1 (stereo not drawn) | 9 | 24 | 25 | 10
CC(C)(C)c1ccc(S(=O)(=O)NCc2ccc(C(=O)N3CCC4(CC3)OCCO4)cc2)cc1 | 7 | -5 | -13 | -5
COCCn1ccc2nc(C)c(C(=O)Nc3ccc4c(c3)OCCO4)cc2c1=O | 51* | 4 | 36* | 1
CN(C)CCNC(=O)c1ccc(N2CCc3ccccc32)s1 | -1 | -14 | -48 | 19
SMILES | USP17 inh | OTUD3 block | USP30 block | USP28 block
O=C(CC1C(=O)N(Cc2cccnc2)c2nc3ccccc3n21)Nc1cccc2ccccc12 (stereo not drawn) | 64* | -2 | 22 | 0
O=C(CC1C(=O)Nc2nc(-c3ccccc3)nn21)Nc1ccccc1 (stereo not drawn) | 2 | 0 | -8 | -9
O=C(C1CCN(S(=O)(=O)c2cccc3cccnc23)CC1)N1CCC(Cc2ccccc2)CC1 | 26 | 8 | 20 | 16
O=C(O)CCn1ncc2ccccc21 | -3 | 9 | 7 | 8
COc1ccc(C)cc1NC(=O)C1CC(=O)Nc2nc3ccccc3n21 (stereo not drawn) | 70* | 7 | 12 | 8
COc1ccc(C2CC(=O)Nc3n[nH]c(-c4ccccc4)c32)c(OC)c1 (stereo not drawn) | 41* | -1 | 44* | 10
Cc1ccc(NC(=O)c2noc3c2CCc2sccc2-3)cc1Cl | 13 | 21 | 20 | 11
Cc1nc(-c2noc(-c3ccncc3)n2)cn1CC(=O)N1CCN(c2ccc(F)cc2)CC1 | 0 | 3 | 62* | 1
CCN1CCN(S(=O)(=O)c2ccc3c(c2)NC(=O)C(C)CS3)CC1 (stereo not drawn) | -1 | -4 | -1 | -9
COc1ccc(NC(=O)c2cccc3[nH]cc(CN4CCSCC4)c23)cc1 | 16 | 7 | 22 | 12
Cc1ccccc1Cn1c(=O)n(Cc2ccc(C(=O)NC3CCN(Cc4ccccc4)CC3)cc2)c(=O)c2ccccc21 | 17 | 9 | 29 | 17
COc1ccc(-c2nc3ncccn3c2Nc2ccc3c(c2)OCCO3)c(OC)c1O | -16 | 19 | 18 | 8
Cc1cc(C)cc(-n2ccn3c(CCC(=O)Nc4ccc(F)cc4)nnc3c2=O)c1 | 22 | 19 | 49* | 16
COc1cc2c(oc(=O)c3cc(C)cc(OC)c32)c2c([C@@H]3OC(C)[C@@H](O)[C@@](C)(O)C3O)ccc(O)c12 (stereo partly drawn) | 79* | -4 | -51 | 15
COc1ccc2nc3c(cc2c1)CN(CC1CC1)C(=O)CO3 | 5 | 29 | 40* | 14
NS(=O)(=O)c1ccc(CNC(=O)c2ccc(Cl)c(S(=O)(=O)Nc3cc(Cl)ccc3Cl)c2)cc1 | -156 | -60 | -286 | -49
O=C(CC1CCCC1)N1CCC2(CC1)COCCN(Cc1ccncc1)C2 | -26 | -7 | -27 | -11
O=C(O)c1cccc(NC(=O)C(Sc2cccc(NC(=O)c3cccc(Cl)c3)c2)c2ccccc2)c1 (stereo not drawn) | 42* | 3 | -4 | 26
Cc1cc(O)cc2c1C(=O)c1c(O)ccc(O)c1C2=O | -37 | -97 | -385 | -81
Fc1ccc(-c2nn(-c3ccc(F)cc3)c3c2cnc2cc4c(cc23)OCO4)cc1 | 11 | 2 | . | .
Cc1ccc2c(c1)C(=O)c1c(O)cccc1C2=O | 1 | 9 | 11 | 3
CN1C(=O)c2ccc(NC(=O)CCCc3nc(-c4cccnc4)no3)cc2C1=O | -9 | 0 | -3 | -1
O=C(NCc1ccccc1Cl)C1CCN(c2ccc(-c3ccccc3)nn2)CC1 | 1 | 10 | 41* | 6
COc1ccc(-c2csc(C)n2)cc1S(=O)(=O)Nc1cccc(Cl)c1 | 15 | 7 | 24 | 18
CC1Cc2ccccc2N1S(=O)(=O)c1cccc(C(=O)OCC(=O)Nc2ccc3c(c2)OCO3)c1 (stereo not drawn) | -3 | 1 | -57 | 8
O=C(OCc1ccc(Cl)cc1)c1cnc(N2CCSCC2)nc1C(F)(F)F | 1 | 0 | 12 | -4
COc1ccc(-n2nnc(C(=O)Nc3nc(C)c(C)s3)n2)cc1 | 48* | 12 | 34* | 42*
